According to publication PMC7862700, “An all-to-all approach to the identification of sequence-specific readers for epigenetic DNA modifications on cytosine”:

Assays:
Assay in all cases: DAPPL (digital affinity profiling via proximity ligation, sequencing); 10 mM Tris-HCl pH 7.5, 50 mM NaCl, 1 mM DTT, 4% glycerol, room temperature, 30 min; GST-TFs on glutathione beads, 16-mer random dsDNA library, 0.1% formaldehyde crosslink after washing; high values mean tight binding
Conditions in all cases: protein: recombinant; tags: N-terminal GST; dsDNA, one strand shown
FLI1 = target: T1, FLI1 (Homo sapiens, UniProt Q01543 1-452)
T1 sequence: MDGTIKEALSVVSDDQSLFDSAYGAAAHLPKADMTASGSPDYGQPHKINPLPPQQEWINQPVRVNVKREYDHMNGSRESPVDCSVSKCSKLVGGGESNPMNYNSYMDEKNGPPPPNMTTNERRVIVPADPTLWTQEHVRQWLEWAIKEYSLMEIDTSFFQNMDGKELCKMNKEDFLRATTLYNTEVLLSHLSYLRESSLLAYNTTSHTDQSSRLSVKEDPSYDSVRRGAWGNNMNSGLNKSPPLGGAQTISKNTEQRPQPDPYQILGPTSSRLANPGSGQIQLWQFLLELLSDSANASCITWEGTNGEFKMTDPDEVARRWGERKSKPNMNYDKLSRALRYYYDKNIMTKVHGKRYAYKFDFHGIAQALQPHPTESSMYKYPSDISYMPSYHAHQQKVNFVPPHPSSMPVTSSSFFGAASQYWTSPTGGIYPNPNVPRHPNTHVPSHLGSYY
In short: (§1)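 After expression in yeast as GST fusions, human transcription factors were bound to glutathione beads, DNA-barcoded and mixed with a tag-only sample. The pools were incubated with 200 nmole of a 16-mer random double-stranded DNA library in Tris/NaCl/DTT/glycerol buffer (30 min, room temperature), washed and crosslinked with 0.1% formaldehyde. Proximity ligation with BsaI/T4 ligase ran for 1 h at 37 °C, before PCR amplification and sequencing on an Illumina NextSeq500. Binding signal is a hexamer's read frequency for a factor divided by its frequency for the tag-only sample.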

ELK1 = target: T2, ELK1 (Homo sapiens, UniProt P19419 1-428)
T2 sequence: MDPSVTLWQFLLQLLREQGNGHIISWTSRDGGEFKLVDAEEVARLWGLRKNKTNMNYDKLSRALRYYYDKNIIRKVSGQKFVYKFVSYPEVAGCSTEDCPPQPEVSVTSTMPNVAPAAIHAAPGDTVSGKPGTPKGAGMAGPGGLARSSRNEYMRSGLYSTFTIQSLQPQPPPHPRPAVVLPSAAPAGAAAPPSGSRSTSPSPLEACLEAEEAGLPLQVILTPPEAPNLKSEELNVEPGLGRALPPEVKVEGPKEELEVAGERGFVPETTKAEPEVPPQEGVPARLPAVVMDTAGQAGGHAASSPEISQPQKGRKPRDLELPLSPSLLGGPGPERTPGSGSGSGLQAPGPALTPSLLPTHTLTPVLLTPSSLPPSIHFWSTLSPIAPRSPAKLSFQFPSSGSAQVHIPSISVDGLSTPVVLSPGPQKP
In short: as §1

GABPA = target: T3, GABPA (Homo sapiens, UniProt Q06546 1-454)
T3 sequence: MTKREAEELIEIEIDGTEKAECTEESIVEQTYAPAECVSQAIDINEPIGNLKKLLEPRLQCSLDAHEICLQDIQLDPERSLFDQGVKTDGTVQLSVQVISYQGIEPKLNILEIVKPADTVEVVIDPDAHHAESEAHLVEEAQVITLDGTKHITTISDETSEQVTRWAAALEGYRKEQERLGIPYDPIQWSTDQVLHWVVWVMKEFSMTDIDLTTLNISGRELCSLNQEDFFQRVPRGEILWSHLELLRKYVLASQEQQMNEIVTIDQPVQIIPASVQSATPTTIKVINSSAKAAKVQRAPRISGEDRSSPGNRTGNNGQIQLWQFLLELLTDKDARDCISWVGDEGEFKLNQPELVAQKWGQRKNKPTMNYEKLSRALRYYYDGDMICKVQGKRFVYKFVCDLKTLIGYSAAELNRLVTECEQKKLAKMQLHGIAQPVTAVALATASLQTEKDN
In short: as §1

ERG = target: T4, ERG (Homo sapiens, UniProt P11308 1-479)
T4 sequence: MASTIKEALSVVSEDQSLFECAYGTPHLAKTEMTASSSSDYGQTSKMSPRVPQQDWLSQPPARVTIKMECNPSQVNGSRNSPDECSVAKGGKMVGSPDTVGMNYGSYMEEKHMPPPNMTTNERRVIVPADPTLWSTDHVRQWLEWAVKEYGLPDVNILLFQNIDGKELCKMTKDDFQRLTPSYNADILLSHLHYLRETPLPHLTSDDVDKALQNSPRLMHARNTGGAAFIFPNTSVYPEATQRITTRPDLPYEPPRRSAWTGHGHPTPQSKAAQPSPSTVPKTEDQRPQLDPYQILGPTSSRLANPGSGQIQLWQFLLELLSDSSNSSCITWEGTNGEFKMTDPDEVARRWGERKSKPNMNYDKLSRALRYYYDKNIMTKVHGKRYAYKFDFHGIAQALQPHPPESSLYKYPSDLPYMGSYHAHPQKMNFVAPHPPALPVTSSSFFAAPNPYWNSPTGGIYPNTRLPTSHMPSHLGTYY
In short: as §1

ELF1 = ELF1 (Homo sapiens, UniProt P32519 1-619)
Chain of ELF1 (P32519 whole entry): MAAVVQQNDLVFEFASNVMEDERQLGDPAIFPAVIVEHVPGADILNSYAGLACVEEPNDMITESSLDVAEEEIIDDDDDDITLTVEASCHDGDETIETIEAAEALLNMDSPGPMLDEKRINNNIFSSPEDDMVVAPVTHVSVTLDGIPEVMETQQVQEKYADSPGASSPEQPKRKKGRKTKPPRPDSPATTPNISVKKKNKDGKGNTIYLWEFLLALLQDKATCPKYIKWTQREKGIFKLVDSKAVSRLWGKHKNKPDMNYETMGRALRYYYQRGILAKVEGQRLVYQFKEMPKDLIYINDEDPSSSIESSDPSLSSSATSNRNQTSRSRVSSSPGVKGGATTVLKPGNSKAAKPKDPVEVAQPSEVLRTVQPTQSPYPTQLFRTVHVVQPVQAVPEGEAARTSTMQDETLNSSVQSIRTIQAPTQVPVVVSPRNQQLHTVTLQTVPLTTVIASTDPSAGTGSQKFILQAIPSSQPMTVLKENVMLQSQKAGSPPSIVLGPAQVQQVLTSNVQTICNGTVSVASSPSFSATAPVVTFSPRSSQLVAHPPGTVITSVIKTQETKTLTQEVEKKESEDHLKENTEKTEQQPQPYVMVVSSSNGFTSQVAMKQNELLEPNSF
In short: as §1

EHF = target: T5, EHF (Homo sapiens, UniProt Q9NZC4 1-300)
T5 sequence: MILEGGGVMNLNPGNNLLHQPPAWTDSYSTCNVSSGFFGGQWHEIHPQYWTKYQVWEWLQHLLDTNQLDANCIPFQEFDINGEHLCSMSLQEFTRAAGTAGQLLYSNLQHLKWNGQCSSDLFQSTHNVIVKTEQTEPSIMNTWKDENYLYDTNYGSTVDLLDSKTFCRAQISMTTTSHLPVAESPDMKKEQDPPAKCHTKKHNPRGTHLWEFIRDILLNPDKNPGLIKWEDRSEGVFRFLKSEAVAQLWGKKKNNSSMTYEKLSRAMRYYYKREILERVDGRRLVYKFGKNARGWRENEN
In short: as §1

SPI1 = SPI1 (Homo sapiens, UniProt P17947 1-270)
In short: as §1

SPIB = SPIB (Homo sapiens, UniProt Q01892 1-262)
Chain of SPIB (Q01892 whole entry): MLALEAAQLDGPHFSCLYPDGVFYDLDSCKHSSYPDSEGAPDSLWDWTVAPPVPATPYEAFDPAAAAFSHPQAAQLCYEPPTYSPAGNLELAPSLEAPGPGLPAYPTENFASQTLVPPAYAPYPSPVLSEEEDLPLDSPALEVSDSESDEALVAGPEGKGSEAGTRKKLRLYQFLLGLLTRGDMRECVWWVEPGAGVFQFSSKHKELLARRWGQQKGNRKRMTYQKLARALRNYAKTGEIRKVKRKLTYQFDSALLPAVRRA
In short: as §1

ELK3 = target: T6, ELK3 (Homo sapiens, UniProt P41970 1-407)
T6 sequence: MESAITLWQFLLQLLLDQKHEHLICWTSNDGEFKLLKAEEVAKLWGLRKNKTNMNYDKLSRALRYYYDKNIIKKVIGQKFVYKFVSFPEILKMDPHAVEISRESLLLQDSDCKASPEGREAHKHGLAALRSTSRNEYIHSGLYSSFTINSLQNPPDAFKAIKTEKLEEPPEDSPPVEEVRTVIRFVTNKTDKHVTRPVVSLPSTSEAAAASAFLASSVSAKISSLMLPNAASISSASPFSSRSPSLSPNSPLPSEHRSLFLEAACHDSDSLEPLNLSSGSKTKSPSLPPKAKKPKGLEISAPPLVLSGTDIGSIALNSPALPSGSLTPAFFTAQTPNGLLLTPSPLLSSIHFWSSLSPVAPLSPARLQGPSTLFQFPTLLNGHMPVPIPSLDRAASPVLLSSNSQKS
In short: as §1

Sequence | binding signal (FLI1) | binding signal (ELK1) | binding signal (GABPA) | binding signal (ERG) | binding signal (ELF1) | binding signal (EHF) | binding signal (SPI1) | binding signal (SPIB) | binding signal (ELK3)
TGTTCC | 1.69 fold enrichment (6-mer frequency, TF over GST control) | 1.61 fold enrichment (6-mer frequency, TF over GST control) | 1.74 fold enrichment (6-mer frequency, TF over GST control) | 1.68 fold enrichment (6-mer frequency, TF over GST control) | 1.66 fold enrichment (6-mer frequency, TF over GST control) | 1.83 fold enrichment (6-mer frequency, TF over GST control) | 1.81 fold enrichment (6-mer frequency, TF over GST control) | 1.8 fold enrichment (6-mer frequency, TF over GST control) | 1.5 fold enrichment (6-mer frequency, TF over GST control)
TATTTT | 1.3 fold enrichment (6-mer frequency, TF over GST control) | 1.3 fold enrichment (6-mer frequency, TF over GST control) | 1.34 fold enrichment (6-mer frequency, TF over GST control) | 1.39 fold enrichment (6-mer frequency, TF over GST control) | 1.31 fold enrichment (6-mer frequency, TF over GST control) | 1.44 fold enrichment (6-mer frequency, TF over GST control) | 1.35 fold enrichment (6-mer frequency, TF over GST control) | 1.32 fold enrichment (6-mer frequency, TF over GST control) | 1.36 fold enrichment (6-mer frequency, TF over GST control)
CACTTT | 1.25 fold enrichment (6-mer frequency, TF over GST control) | 1.33 fold enrichment (6-mer frequency, TF over GST control) | 1.21 fold enrichment (6-mer frequency, TF over GST control) | 1.26 fold enrichment (6-mer frequency, TF over GST control) | 1.35 fold enrichment (6-mer frequency, TF over GST control) | 1.36 fold enrichment (6-mer frequency, TF over GST control) | 1.39 fold enrichment (6-mer frequency, TF over GST control) | 1.37 fold enrichment (6-mer frequency, TF over GST control) | 1.29 fold enrichment (6-mer frequency, TF over GST control)
TATGGC | 1.19 fold enrichment (6-mer frequency, TF over GST control) | 1.29 fold enrichment (6-mer frequency, TF over GST control) | 1.26 fold enrichment (6-mer frequency, TF over GST control) | 1.27 fold enrichment (6-mer frequency, TF over GST control) | 1.24 fold enrichment (6-mer frequency, TF over GST control) | 1.1 fold enrichment (6-mer frequency, TF over GST control) | 1.12 fold enrichment (6-mer frequency, TF over GST control) | 1.18 fold enrichment (6-mer frequency, TF over GST control) | 1.16 fold enrichment (6-mer frequency, TF over GST control)
TTCGAC | 1.52 fold enrichment (6-mer frequency, TF over GST control) | 1.51 fold enrichment (6-mer frequency, TF over GST control) | 1.49 fold enrichment (6-mer frequency, TF over GST control) | 1.43 fold enrichment (6-mer frequency, TF over GST control) | 1.49 fold enrichment (6-mer frequency, TF over GST control) | 1.41 fold enrichment (6-mer frequency, TF over GST control) | 1.3 fold enrichment (6-mer frequency, TF over GST control) | 1.45 fold enrichment (6-mer frequency, TF over GST control) | 1.39 fold enrichment (6-mer frequency, TF over GST control)
TTCTTA | 1.42 fold enrichment (6-mer frequency, TF over GST control) | 1.43 fold enrichment (6-mer frequency, TF over GST control) | 1.37 fold enrichment (6-mer frequency, TF over GST control) | 1.4 fold enrichment (6-mer frequency, TF over GST control) | 1.37 fold enrichment (6-mer frequency, TF over GST control) | 1.28 fold enrichment (6-mer frequency, TF over GST control) | 1.34 fold enrichment (6-mer frequency, TF over GST control) | 1.28 fold enrichment (6-mer frequency, TF over GST control) | 1.5 fold enrichment (6-mer frequency, TF over GST control)
TATATT | 1.34 fold enrichment (6-mer frequency, TF over GST control) | 1.33 fold enrichment (6-mer frequency, TF over GST control) | 1.47 fold enrichment (6-mer frequency, TF over GST control) | 1.41 fold enrichment (6-mer frequency, TF over GST control) | 1.47 fold enrichment (6-mer frequency, TF over GST control) | 1.43 fold enrichment (6-mer frequency, TF over GST control) | 1.3 fold enrichment (6-mer frequency, TF over GST control) | 1.34 fold enrichment (6-mer frequency, TF over GST control) | 1.3 fold enrichment (6-mer frequency, TF over GST control)
